From PubChem BioAssay (Tox21)
Unmarked numbers belong to inactive results. Calls of active or inactive are those of the source. Calls follow the shape of the dose curve; as a rule, active = well fitted curve in the direction sought with a large enough effect in the repeat runs; inconclusive = weak or mixed curves; inactive = flat fitted curve, though single readings scatter.

Assay: qHTS assay to test for compound auto fluorescence at 460 nm (blue) in HepG2 cell free culture (AID 720685)
Details: Cell-free culture medium, blue autofluorescence 405/460 nm; series mostly up to 46 µM; fluorescence, % of fluorescent control: at the top concentration
Procedure, shortened: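 Cell-free plates of MEM plus 10% FBS received 23 nL compound or DMSO vehicle; blue-channel (405/460 nm) intensity scored against triamterene as reference fluorophore.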
% is scaled to controls: 0 for no effect and ±100 for the full control effect; potency is read from the fitted curve at half-maximal effect; tags tell the direction and shape of the fitted curve or compound fluorescence and quenching.

Row | Structure (SMILES) | fluorescence, % of fluorescent control | Potency
1 | CC(C)=CCN1CC[C@]2(C)c3cc(O)ccc3C[C@H]1[C@H]2C | 0.429% [at 91.3 µM] | –
2 | CN[C@@]1(c2ccccc2Cl)CCCCC1=O | -0.0049% | –
3 | CCNC1(c2cccs2)CCCCC1=O (stereo not given) | 0.0047% [at 18.6 µM] | –
4 | CNC(C)CC1CCCCC1 (stereo not given) | 0.156% | –
5 | CCC1(c2ccccc2)C(=O)NC(=O)N(C)C1=O (stereo not given) | 0.0252% | –
6 | COc1cc([C@@H]2c3cc4c(cc3[C@@H](O)[C@H]3COC(=O)[C@H]23)OCO4)cc(OC)c1O | 0.745% | –
7 | CN1CC[C@@]23CCCC[C@@H]2[C@@H]1Cc1ccc(O)cc13 | -0.139% | –
8 | CNC(C)Cc1ccccc1 (stereo not given) | 0.0389% [at 91.3 µM] | –
9 | CN[C@@H](C)Cc1ccccc1 | 0.0563% [at 91.3 µM] | –
10 | CCCCNC(C)(C)[P+](=O)O | 0.0782% | –
11 | O=C1C[C@@H]2OCC=C3CN4CC[C@]56c7ccccc7N1[C@H]5[C@H]2[C@H]3C[C@H]46 (tested in a mixture with another compound) | – | inactive
12 | O=c1ccc2cc(O[C@@H]3O[C@H](CO)[C@@H](O)[C@H](O)[C@H]3O)c(O)cc2o1 | – | 8.91 µM [fluorescent] (active)
13 | C/C=C(\CC)C(=O)NC(N)=O | -0.0154% | –
14 | C[C@]12CCC(=O)C[C@@H]1CC[C@@H]1[C@@H]2CC[C@@]2(C)[C@H]1CC[C@]2(C)O | 0.0184% | –
15 | Cc1nnc2n1-c1ccc(Cl)cc1C(c1ccccc1)=NC2 | -0.003% | –
16 | N#CC(C#N)=Cc1cc(O)c(O)c(O)c1 | -0.0003% | –
17 | CCCSc1cc(OC)c(CCN)cc1OC | 0.224% [at 95.7 µM] | –
18 | O=C(O)CCCO | -0.0262% [at 95.7 µM] | –
19 | Oc1ccc2c3c1O[C@H]1[C@@H](O)C=C[C@H]4[C@H](C2)NCC[C@@]341 | 0.173% | –
20 | O=P1(N(CCCl)CCCl)NC(OO)CCO1 (stereo not given) | -0.0955% | –

Row | Structure (SMILES) | fluorescence, % of fluorescent control | Potency
21 | COC(=O)[C@H]1[C@@H](OC(=O)c2ccccc2)C[C@@H]2CC[C@H]1N2C | 0.167% [at 91.3 µM] | –
22 | O=C1CN=C(c2ccccc2)c2cc(Cl)ccc2N1 | 0.0239% | –
23 | C=C[C@H]1CN2CC[C@H]1C[C@H]2[C@H](OC(=O)OCC)c1ccnc2ccc(OC)cc12 | -0.0158% | –
24 | CCc1cc(OC)c(C[C@@H](C)N)cc1OC | -0.0218% [at 95.7 µM] | –
25 | CC(C)[C@H]1C(=O)N2CCC[C@H]2[C@]2(O)O[C@](NC(=O)[C@@H]3C[C@@H]4c5cccc6[nH]cc(c56)C[C@H]4N(C)C3)(C(C)C)C(=O)N12 | 1.32% | –
26 | C[C@]12CC[C@H]3[C@@H](CCC4=C(Cl)C(=O)CC[C@@]43C)[C@@H]1CC[C@@H]2O | 0.0153% | –
27 | Clc1ccc(C(Cn2ccnc2)OCc2csc3c(Cl)cccc23)c(Cl)c1 (stereo not given) | 0.129% [at 18.6 µM] | –
28 | C[C@@H]1[C@@H]2Cc3ccc(O)cc3[C@@]1(C)CCN2CC1CC1 | 0.0098% | –
29 | C[C@@H]1[C@H]2Cc3ccc(O)cc3[C@]1(C)CCN2C | -0.0099% [at 95.7 µM] | –
30 | CC(C)C[C@H]1C(=O)N2CCC[C@H]2[C@]2(O)O[C@](NC(=O)[C@@H]3C[C@@H]4c5cccc6[nH]cc(c56)C[C@H]4N(C)C3)(C(C)C)C(=O)N12 | 0.732% | –
31 | [H+].[H+].[Hg+2].[O-]B([O-])[O-].[c-]1ccccc1 | -0.0056% | –
32 | C=CCC1([C@@H](C)CCC)C(=O)NC(=O)NC1=O | -0.0485% [at 91.3 µM] | –
33 | c1ccc2c(c1)Sc1ccccc1N2C[C@@H]1CN2CCC1CC2 | 0.082% | –
34 | C[C@@H](Cc1ccccc1)NCCC(c1ccccc1)c1ccccc1 | 0.0644% [at 18.6 µM] | –
35 | CC[C@H]1[C@@H]2C[C@H]3[C@@H]4N(C)c5ccccc5[C@]45C[C@@H](C2[C@H]5O)N3[C@@H]1O (stereo not given in full) | -0.0082% [at 18.6 µM] | –
36 | CC(N)Cc1ccc2c(c1)OCO2 (stereo not given) | -0.0641% | –
37 | CN1c2ccccc2C(NCCCCCCC(=O)O)c2ccc(Cl)cc2S1(=O)=O (stereo not given) | 0.284% | –
38 | CN[C@]1(c2ccccc2Cl)CCCCC1=O | -0.101% | –
39 | C[C@]12CC[C@@H]3c4ccc(OC(=O)N(CCCl)CCCl)cc4CC[C@H]3[C@@H]1CC[C@@H]2OP(=O)(O)O | – | inactive
40 | CC(=O)[C@@]1(O)CC[C@H]2[C@@H]3CCC4=CC(=O)CC[C@]4(C)C3(F)[C@@H](O)C[C@@]21C (stereo not given in full) | -0.0162% | –
